# KCNQ2 enhance: potentiators of rat KCNQ2 potassium channel; CHO-K1 KCNQ2, FluxOR thallium flux fluorescence; active compounds read high; B-score at 10 µM; 310,000 tested, 0.54% active;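 active = fluorescence ratio B-score at least 3 SD of library B-scores, with initial fluorescence B-score within 3 of them, cut at about 5.3 in these data; same plate scores as AID 2156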;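 note: B-score of peak minus minimum over baseline fluorescence ratio after K+ and Tl+ stimulus; positive B-score means potentiation of KCNQ2 with more thallium influx and brighter signal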
# Target sequence (O88943 whole entry, looked up): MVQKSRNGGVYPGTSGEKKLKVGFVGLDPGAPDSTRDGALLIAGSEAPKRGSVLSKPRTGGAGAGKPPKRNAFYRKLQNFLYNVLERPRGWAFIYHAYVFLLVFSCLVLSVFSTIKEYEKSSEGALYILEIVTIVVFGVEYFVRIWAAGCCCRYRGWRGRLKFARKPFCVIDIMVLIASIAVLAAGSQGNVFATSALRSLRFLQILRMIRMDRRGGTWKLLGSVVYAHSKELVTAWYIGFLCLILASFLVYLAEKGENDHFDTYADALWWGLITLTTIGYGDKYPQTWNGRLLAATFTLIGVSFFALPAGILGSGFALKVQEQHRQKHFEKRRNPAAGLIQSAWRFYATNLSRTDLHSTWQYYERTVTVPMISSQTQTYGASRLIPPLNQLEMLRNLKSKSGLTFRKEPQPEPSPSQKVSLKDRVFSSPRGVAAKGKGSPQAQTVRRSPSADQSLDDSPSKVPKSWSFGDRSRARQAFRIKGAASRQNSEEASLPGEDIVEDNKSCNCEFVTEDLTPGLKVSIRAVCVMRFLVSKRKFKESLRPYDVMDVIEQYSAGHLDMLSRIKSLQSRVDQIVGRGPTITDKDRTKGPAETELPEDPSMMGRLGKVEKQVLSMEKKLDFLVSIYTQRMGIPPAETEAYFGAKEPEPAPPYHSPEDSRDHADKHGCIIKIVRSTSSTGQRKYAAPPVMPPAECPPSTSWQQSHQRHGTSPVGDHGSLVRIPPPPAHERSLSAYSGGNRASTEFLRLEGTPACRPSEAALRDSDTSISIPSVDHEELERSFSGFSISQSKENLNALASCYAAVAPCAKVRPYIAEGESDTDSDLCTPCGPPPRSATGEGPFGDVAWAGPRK
# KCNQ2 inh: rat KCNQ2 potassium channel inhibitors, primary screen, cell-based, CHO-K1, FluxOR thallium flux, B-score | AID 2156, 2009 | Potassium voltage-gated channel subfamily KQT member 2 (Rattus norvegicus), O88943 | B-score at 10 µM | 20 min; active compounds read low | 310,000 tested, 1.1% active;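 active = fluorescence ratio B-score at most minus 3 library SDs, with starting brightness B-score within 2 library SDs, cut at about -5.5 in these data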
# Kir21 confirm: mouse Kir2.1 channel blockers, retest, confirmation, cell-based, FluxOR thallium flux, duplicate. shares compounds with KCNQ2 enhance. Kir2.1-expressing cells, FluxOR thallium flux fluorescence; active compounds read low. Tl flux remaining, % of negative control (active compounds read low), % at 10 µM. 2,300 tested, 41% active. AID 2032, 2009;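 active = Primary-screen hit whose thallium flux fell at least 3 control SD below untreated wells in both duplicates, with normal baseline fluorescence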;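 note: 0% = blank wells without stimulus and 100% = stimulated no-compound controls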
# HEK293 ctr: alters thallium flux in parental HEK293 cells, Kir2.1 counter-screen. FluxOR signal as % of negative control (100 = no effect), % at 10 µM. shares compounds with KCNQ2 enhance. 2,300 tested, 19% active. AID 2105. FluxOR thallium flux fluorescence; 0% = unstimulated blank wells;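 active = dye signal at least 3 control SD above or below untreated wells in both duplicates, raw fluorescence within 3, either direction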;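 note: percent is based on the flux ratio of peak minus minimum fluorescence over baseline F0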
# CHO-K1 ctr: nonspecific thallium flux increase in parental CHO-K1, confirmation, counter-screen for KCNQ2 potentiator project, cell-based, FluxOR thallium flux, duplicate; shares compounds with KCNQ2 enhance; parental CHO-K1 cells, FluxOR thallium flux fluorescence; zero = vehicle mean+3SD, 100% = vehicle-minus-blank window; activity increase over 3SD of controls, % at 10 µM; 1,200 tested, 43% active; AID 2282, 2010;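 active = signal rise of at least 3 SD above the untreated control mean, in both duplicate wells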;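 note: counter screen of KCNQ2 potentiator hits so any rise reflects channel-independent effects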
# KCNQ1 sel pot: human KCNQ1 channel potentiation off-target, confirmation, selectivity assay for KCNQ2 potentiator project, cell-based, CHO, FluxOR thallium flux; shares compounds with KCNQ2 enhance; CHO KCNQ1 stable, FluxOR thallium flux fluorescence; beyond 3SD, as % of vehicle-control signal; activation over 3SD threshold, % at 10 µM; 1,200 tested, 28% active;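 active = fluorescence ratio rise of at least 3 SD of vehicle wells above their mean, in both replicate wells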;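 note: 0% = vehicle mean plus 3 SD and 100% = vehicle minus unstimulated blank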
# KCNQ2 pot confirm: rat KCNQ2 channel potentiators, confirmation, cell-based, CHO, FluxOR thallium flux, duplicate; 1,200 tested, 68% active; AID 2287, 2010; CHO-KCNQ2 cells, FluxOR thallium flux fluorescence; shares compounds with KCNQ2 enhance; potentiation, less the hit threshold, % at 10 µM;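 active = fluorescence ratio rising 3 SD or more over the vehicle control mean in both replicates, plus primary screen hit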;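 note: peak minus minimum thallium fluorescence divided by baseline after K/Tl stimulus; 0% = vehicle mean plus 3 SD and 100% = vehicle minus unstimulated blank difference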
# Kir2-1 sel: mouse Kir2.1 channel activation off-target, confirmation, selectivity assay for KCNQ2 potentiator project, cell-based, HEK293, FluxOR thallium flux; shares compounds with KCNQ2 enhance; HEK293 Kir2.1, FluxOR thallium flux fluorescence; activity over 3SD threshold, % at 10 µM; 1,200 tested, 2% active;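 active = fluorescence ratio rise of at least 3 SD above the vehicle-control mean, seen in both replicates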;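 note: 0% = vehicle mean plus 3 SD and 100% = vehicle minus no-stimulus blank window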
# KCNQ2 W236L MoA: potentiators of retigabine-insensitive KCNQ2 W236L, mechanism study for KCNQ2 potentiator project, cell-based, rat KCNQ2 W236L, CHO, automated patch clamp. shares compounds with KCNQ2 enhance. automated patch clamp current. current increase over 3SD of negative controls (%), active compounds read high, % at 25 µM. 940 tested, 10% active;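 active = current increase at least 3 SD of the untreated controls above them in both duplicate recordings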
# Starred values were filed as active, the others as inactive; i = inactive; . = no result shown. Hits are enriched below; roughly 1.6% of the tested compounds scored in any of these assays.
SMILES,KCNQ2 enhance,KCNQ2 inh,Kir21 confirm,HEK293 ctr,others
Nc1nc(CSc2ccccn2)nc(Nc2ccccc2)n1,5.5*,i,i,i,CHO-K1 ctr=-9;KCNQ1 sel pot=-20;KCNQ2 pot confirm=-11;Kir2-1 sel=-39
Cc1ccc(SCc2cc(-c3ccc(Cl)cc3)on2)cc1,.,i,.,.,
O=CC1=C(c2ccccc2)Oc2ccccc2O1,.,i,52%*,i,
O=C(NCc1csc2ccc(Cl)cc12)Nc1ccccc1,.,i,.,.,
CCc1ccccc1NC(=O)NC(C)c1ccc2c(c1)OCO2 (centres undefined),1.6,i,.,.,
CN1C(=O)/C(=N\OC(=O)c2cccc3ccccc23)c2ccccc21,5.4*,i,i,i,CHO-K1 ctr=-16;KCNQ1 sel pot=-12;KCNQ2 pot confirm=-19;Kir2-1 sel=-36
COc1ccc(C)cc1N(C(=O)c1snc(C(N)=O)c1N)C(C(=O)NC1CCCCC1)c1ccc(C)o1 (centres undefined),.,i,.,.,
O=S1(=O)CCC(N=Cc2cc(Br)ccc2O)C1 (centres undefined),6.4*,i,i,i,CHO-K1 ctr=21*;KCNQ1 sel pot=-19;KCNQ2 pot confirm=22*;Kir2-1 sel=-15;KCNQ2 W236L MoA=i
C=CCNC(=O)/C(C#N)=C\c1cc(Cl)c(OCC)c(OC)c1,.,i,.,.,
COc1ccc(CC(=O)Nc2ccccc2N2CCCCC2)cc1OC,.,i,i,78%*,
O=C(O)CC1(O)C(=O)N(Cc2ccccc2)c2ccccc21 (centres undefined),1.2,i,.,.,
CC(c1nnnn1C(C)(C)C)N(Cc1cccnc1)Cc1ccccc1Cl (centres undefined),.,i,.,.,
COc1ccc2ccccc2c1CNC(C)c1ccccc1 (centres undefined),1.4,i,.,.,
O=C(NCCS(=O)(=O)N1CCC2(CC1)OCCO2)c1ccc(F)cc1,0.46,i,.,.,
COc1ccc(C2NC(=O)NC(C)=C2C(=O)OCC2CCCCC2)cc1OC (centres undefined),2.9,i,.,.,
CCOc1ccc(S(=O)(=O)NN2Cc3ccccc3C2=N)cc1,0.35,i,.,.,
COc1ccccc1CCNS(=O)(=O)CCNC(=O)c1ccccc1,0.17,i,.,.,
COc1ccccc1CC(=O)N1CCCc2cc(C)ccc21,.,i,i,i,
COc1ccc2oc(C(=O)OCC(=O)N(C)CC(=O)Nc3ccc(C)cc3)c(C)c2c1,7.4*,i,i,i,CHO-K1 ctr=32*;KCNQ1 sel pot=-11;KCNQ2 pot confirm=-5;Kir2-1 sel=-33
O=C(NCc1ccc(Cl)cc1Cl)Nc1ccccc1,11*,i,i,i,CHO-K1 ctr=-3;KCNQ1 sel pot=4.9*;KCNQ2 pot confirm=29*;Kir2-1 sel=-34;KCNQ2 W236L MoA=9.9%*
COC(=O)Cn1c(=O)c2c(nc3n2CCCN3CCc2ccccc2)n(C)c1=O,2,i,.,.,
COc1nc(N(C)C)nc(N(C#N)S(=O)(=O)c2ccc(C)cc2)n1,0.01,i,.,.,
Cc1[nH]n2c(=O)cc(-c3ccc([N+](=O)[O-])cc3)nc2c1-c1ccccc1,.,i,.,.,
O=S(=O)(c1ccccc1)N(Cc1ccccc1)c1ccccn1,.,i,i,i,
O=C(Nc1ccc([N+](=O)[O-])cn1)c1cc(-c2cccc(Br)c2)nc2ccccc12,.,i,.,.,
SMILES,KCNQ2 enhance,KCNQ2 inh,Kir21 confirm,HEK293 ctr,others
O=C(NCCc1c[nH]c2ccccc12)OCCCCOC(=O)NCCc1c[nH]c2ccccc12,.,i,.,.,
Cc1ccc(CNC(=O)N2CCN(S(=O)(=O)c3ccccc3)CC2)cc1,.,i,.,.,
COc1ccc2nc(SCc3ccccc3C)nc(C)c2c1,.,i,.,.,
O=C(CN(Cc1ccco1)C(=O)c1ccc(Cl)cc1)Nc1c(Cl)cc(Cl)cc1Cl,.,i,.,.,
COCC(=O)NC(c1ccccc1)c1ccccc1,8*,i,i,i,CHO-K1 ctr=-19;KCNQ1 sel pot=-33;KCNQ2 pot confirm=-15;Kir2-1 sel=-36
COc1ccc(S(=O)(=O)N2CCN(c3ccc(C)cc3C)CC2)cc1OC,.,i,.,.,
Cn1c(CNC(=O)c2ccc(F)cc2)cc2ccccc21,6.5*,i,i,i,CHO-K1 ctr=0;KCNQ1 sel pot=78*;KCNQ2 pot confirm=0;Kir2-1 sel=-27;KCNQ2 W236L MoA=i
CCN(Cc1ccccc1)C(=O)COC(=O)c1cc(Cl)nc(Cl)c1,.,i,.,.,
COc1ccc(C(=O)N/C(=C\c2ccco2)C(=O)OCc2ccco2)cc1,1.3,i,.,.,
Cc1c(C(=O)O)oc2ccc(S(=O)(=O)N3CCCC3)cc12,.,i,.,.,
O=C(c1cccs1)N1CCC(c2nc3c(nnn3Cc3ccccc3Cl)c(=O)[nH]2)CC1,0.13,i,.,.,
CCn1ccnc1CN(C)Cc1cn(-c2cccc(C)c2)nc1-c1cccc(F)c1,.,i,.,.,
CN(Cc1ccc(C#CCCO)cc1)CC1CCCN(CCc2ccc(Cl)cc2)C1 (centres undefined),.,i,40%*,i,
Cc1ccc(NC(=O)CSc2ccc3c(c2)OCCO3)nc1,.,i,.,.,
COc1cccc(NC(=O)C(c2ccccc2)N2CCCCC2)c1 (centres undefined),.,i,.,.,
c1ccc(CN(Cc2ccco2)C(c2ccncc2)c2nnnn2C2CCCC2)cc1 (centres undefined),.,i,.,.,
COc1ccc(C)cc1NC(=O)C(Sc1nnc2ccccn12)c1ccccc1 (centres undefined),.,i,.,.,
COc1ccc(NC(=O)c2cc(C)nc3ccccc23)c(OC)c1,.,i,.,.,
Cc1cc(C(=O)NC2CCCCC2C)c2ccccc2n1 (centres undefined),.,i,.,.,
O=C1CC(O)(C(F)(F)F)Oc2c1ccc1ccccc21 (centres undefined),5.7*,i,i,248%*,CHO-K1 ctr=-10;KCNQ1 sel pot=7.6*;KCNQ2 pot confirm=44*;Kir2-1 sel=-34;KCNQ2 W236L MoA=i
CCN(CC)C(=O)CSc1nc2ccccc2c(=O)n1-c1cccc(OC)c1,.,i,.,.,
CCC1(c2ccc(Cl)cc2)NC(=S)N(c2ccc(C)c(C)c2)N1 (centres undefined),29*,i,i,537%*,CHO-K1 ctr=21*;KCNQ1 sel pot=-10;KCNQ2 pot confirm=68*;Kir2-1 sel=-3
